Experimental data taken from PubChem BioAssay.
Activity calls are given as the source filed them. Unless noted, the rule behind the calls is not given here.

What was measured:
[1] = resazurin metabolic signal in HepG2 cells – cell-based, resazurin fluorescence, 24 h, PK04 Diversity Set, profiling panel (AID 1172); conditions: HepG2 viability, higher = more signal; note: test concentration not given here
[2] = budding yeast growth changes without added modifier – OD600, strain BY4716, 24 h, basal condition, primary screen (AID 1173); conditions: S. cerevisiae BY4716 growth, OD600, 24 h; higher = more signal, called active from +8 up or from −8 down
[3] = viability profiling in MM1S myeloma cells – cell-based, resazurin fluorescence, basal, 24 h, PK04 Diversity Set, profiling panel (AID 1174); conditions: higher = more signal, called active from +8 up or from −8 down;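 note: MM1S multiple myeloma cell line; test concentration not given here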
[4] = biological target: Dihydroorotate dehydrogenase (quinone), mitochondrial (Plasmodium falciparum (isolate 3D7)) (UniProt Q08210); assay: inhibition of P. falciparum DHODH – biochemical, C-terminal His tag, absorbance 600 nm, primary screen (AID 1175); conditions: PfDHODH enzyme, DCIP absorbance 600 nm; higher = more signal, called active from +8 up or from −8 down;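 note: recombinant parasite enzyme with a five histidine tag at its C terminus; test concentration not given here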
[5] = inhibition of PAO1 biofilm formation – strain PAO1, LB-PBS medium, absorbance 600 nm, primary screen (AID 1176); note: test concentration not given here; conditions: P. aeruginosa PAO1 growth/biofilm, A600, 12 h; higher = more signal
[6] = growth modulation of vineyard yeast isolate – strain RM11-1a, OD600, basal, 24 h, primary screen (AID 1177);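 note: cultures grown under basal conditions with no added stressor; test concentration not given here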; conditions: S. cerevisiae RM11-1a growth, OD600, 24 h; higher = more signal, called active from +8 up or from −8 down
[7] = growth of efflux-deficient E. coli DRC39 – strain DRC39, OD650, 24 h, E. coli filamentation inducers, primary screen (AID 1178);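 note: growth measured as culture turbidity by optical density at 650 nm; test concentration not given here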; conditions: E. coli DRC39 acrAB, higher = more signal, called active from +8 up or from −8 down
[8] = growth of efflux-deficient E. coli DRC39 – strain DRC39, OD650, 48 h, E. coli filamentation inducers, primary screen (AID 1179);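 note: screen aims at cell division blockers that make cells filament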; conditions: E. coli DRC39 delta-acrAB growth, higher = more signal, called active from +8 up or from −8 down
[9] = viability profiling in RPMI8226 myeloma cells – cell-based, resazurin fluorescence, basal, 24 h, PK04 Diversity Set, profiling panel (AID 1180); conditions: higher = more signal;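 note: RPMI8826 multiple myeloma cell line at 5000 cells per well; test concentration not given here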
[10] = biological target: E3 ubiquitin-protein ligase XIAP (Homo sapiens) (UniProt P98170); assay: small molecules binding XIAP protein – biophysical, small-molecule microarray, fluorescence 635 nm, primary screen (AID 1181); conditions: higher = more signal;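 note: score merges 667 nm emission and signal to noise over triplicate slides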
Chain of E3 ubiquitin-protein ligase XIAP (Homo sapiens) (P98170 whole entry, looked up): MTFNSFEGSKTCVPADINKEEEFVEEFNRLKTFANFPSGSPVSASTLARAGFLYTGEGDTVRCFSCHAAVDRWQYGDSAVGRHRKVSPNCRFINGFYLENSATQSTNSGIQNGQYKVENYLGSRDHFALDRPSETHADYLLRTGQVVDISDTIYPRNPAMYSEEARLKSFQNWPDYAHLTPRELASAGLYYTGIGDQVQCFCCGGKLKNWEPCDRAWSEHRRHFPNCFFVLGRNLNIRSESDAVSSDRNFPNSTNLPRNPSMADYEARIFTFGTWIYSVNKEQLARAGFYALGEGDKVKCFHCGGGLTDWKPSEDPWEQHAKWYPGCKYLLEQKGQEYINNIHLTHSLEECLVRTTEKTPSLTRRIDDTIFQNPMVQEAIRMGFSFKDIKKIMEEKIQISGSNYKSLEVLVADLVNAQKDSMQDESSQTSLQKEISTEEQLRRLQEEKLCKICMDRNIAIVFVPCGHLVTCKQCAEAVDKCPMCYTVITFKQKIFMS

Chain of Dihydroorotate dehydrogenase (quinone), mitochondrial (Plasmodium falciparum (isolate 3D7)) (Q08210 whole entry, looked up): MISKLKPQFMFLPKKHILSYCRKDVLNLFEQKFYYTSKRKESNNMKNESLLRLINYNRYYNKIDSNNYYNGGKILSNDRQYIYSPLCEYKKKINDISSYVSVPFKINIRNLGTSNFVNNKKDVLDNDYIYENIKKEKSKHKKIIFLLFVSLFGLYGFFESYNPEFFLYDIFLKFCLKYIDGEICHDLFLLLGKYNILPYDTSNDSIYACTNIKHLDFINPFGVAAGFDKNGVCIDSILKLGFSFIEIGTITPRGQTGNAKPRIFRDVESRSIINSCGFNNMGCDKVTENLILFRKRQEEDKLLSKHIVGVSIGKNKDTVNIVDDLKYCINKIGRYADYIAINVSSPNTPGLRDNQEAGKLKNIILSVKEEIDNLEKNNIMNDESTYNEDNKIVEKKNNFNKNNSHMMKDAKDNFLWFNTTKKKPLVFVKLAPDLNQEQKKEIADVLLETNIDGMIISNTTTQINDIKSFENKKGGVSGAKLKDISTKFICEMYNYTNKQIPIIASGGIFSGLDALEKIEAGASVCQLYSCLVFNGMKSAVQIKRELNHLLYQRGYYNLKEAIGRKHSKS

| Structure (SMILES) | z-score [1] | z-score [2] | z-score [3] | composite z-score [4] | z-score [5] | z-score [6] | z-score [7] | z-score [8] | z-score [9] | composite z-score [10] |
| --- | --- | --- | --- | --- | --- | --- | --- | --- | --- | --- |
| O=C1C[C@]2(c3ccc([N+](=O)[O-])cc3)C(=O)N(CC(F)(F)F)c3cc(CO)ccc3[C@H]2N1C1CCCCC1 | 0.0882 | 0.434 (inactive) | 0.679 (inactive) | -1.69 (inactive) | -0.686 (inactive) | -0.0434 (inactive) | 0.235 (inactive) | 0.16 (inactive) | 0.964 | -0.273 |
| CC(C)NC(=O)[C@@H]1c2ccccc2C(=O)N(C2Cc3ccccc3C2)[C@H]1c1ccc(CO)cc1 | 0.785 | 0.0928 (inactive) | 1.16 (inactive) | -0.427 (inactive) | -0.0528 (inactive) | 0.744 (inactive) | 0.859 (inactive) | 0.95 (inactive) | 1.59 | 0.133 |
| COC(=O)[C@]1(CCC(=O)OC(C)(C)C)N=C(c2ccc(OCCCO)cc2)O[C@@H]1c1ccccc1CN=[N+]=[N-] | -1.72 | 1.01 (inactive) | -5.09 (inactive) | 0.965 (inactive) | 1.53 (inactive) | 1.84 (inactive) | 0.637 (inactive) | -0.721 (inactive) | -4.68 | -0.0773 |
| O=C(c1ccccc1)N1C(=O)[C@]2(COC(c3ccc(OCCCO)cc3)=N2)Cc2ccccc21 | 0.0993 | -1.67 (inactive) | -1.96 (inactive) | 0.201 (inactive) | 0.95 (inactive) | 0.349 (inactive) | 0.107 (inactive) | -0.26 (inactive) | -1.24 | 0.0479 |
| CC(C)CNC(=O)[C@@]1(Cc2ccccc2I)c2ccccc2C(=O)N(C2CCCCC2)[C@H]1c1ccc(CO)cc1 | -0.462 | 0.408 (inactive) | -0.424 (inactive) | 0.193 (inactive) | 0.348 (inactive) | -0.199 (inactive) | -0.113 (inactive) | -0.0397 (inactive) | -0.124 | -0.0789 |
| CC(C)C[C@@H]1NC(=O)[C@@H]2C[C@H](C(=O)NCc3ccc(F)cc3)[C@H](c3cccc(OCCO)c3)N2C1=O | 0.137 | -0.929 (inactive) | 0.279 (inactive) | -1.26 (inactive) | 0.475 (inactive) | -0.694 (inactive) | 1.46 (inactive) | 1.48 (inactive) | 0.919 | -0.052 |
| O=C1C[C@@](C(=O)NCCN2CCOCC2)(c2ccc([N+](=O)[O-])cc2)[C@@H](c2ccc(CO)cc2)N1CC12CC3CC(CC(C3)C1)C2 | -2.48 | -11.2 (active) | -3.17 (inactive) | -0.601 (inactive) | 0.733 (inactive) | 1.77 (inactive) | -0.924 (inactive) | -1.66 (inactive) | -3.82 | -0.182 |
| O=C1OCCC/C=C\[C@H]2OC34C=CCN(Cc5ccccc5)C(=O)[C@H]3N(CCCO)C(=O)[C@@H]4C12 (stereo not given in full) | -0.203 | 1.29 (inactive) | 0.794 (inactive) | 0.905 (inactive) | -1.16 (inactive) | 1.29 (inactive) | 0.625 (inactive) | 0.59 (inactive) | 1.35 | -0.0876 |
| COc1cc(NN2C(C(O)c3ccco3)C=CC3C(=O)N(c4ccccc4)C(=O)C32)cc(OC)c1OC (stereo not given) | -1.41 | 1.58 (inactive) | -1.68 (inactive) | -2 (inactive) | 0.711 (inactive) | 0.178 (inactive) | -0.225 (inactive) | -1.32 (inactive) | -1.08 | -0.081 |
| Cc1ccc(S[C@]2(C(=O)O)CC(=O)N(C(C)C)[C@@H]2c2ccc(CO)cc2I)cc1 | 0.975 | -4.89 (inactive) | -1.66 (inactive) | -1.12 (inactive) | 0.953 (inactive) | -2.76 (inactive) | 0.818 (inactive) | 1.42 (inactive) | -1.58 | -0.122 |
| NCCCCCCNC(=O)[C@@H]1C[C@@H]2C(=O)NCC(=O)N2[C@@H]1c1ccc(O)cc1 | -0.45 | 0.333 (inactive) | 1.02 (inactive) | 0.99 (inactive) | 0.696 (inactive) | 0.681 (inactive) | -0.0366 (inactive) | -0.697 (inactive) | 0.08 | 0.0761 |
| O=C(NCCN1CCOCC1)C1N=C(c2ccc(OCCCO)cc2)N(c2ccccc2)O1 (stereo not given) | -0.154 | 0.554 (inactive) | 0.602 (inactive) | 0.301 (inactive) | -0.978 (inactive) | -0.377 (inactive) | 0.149 (inactive) | 0.116 (inactive) | 0.385 | 0.172 |
| CO[C@H]1O[C@H](CO)[C@@H](OC(=O)Nc2ccccc2)[C@H](OC(=O)Nc2ccccc2)[C@@H]1OC(=O)Nc1ccccc1 | -0.72 | 0.56 (inactive) | -1.73 (inactive) | 0.202 (inactive) | -0.826 (inactive) | 1.22 (inactive) | 0.576 (inactive) | 0.667 (inactive) | -1.15 | 0.178 |
| O=C1N(Cc2ccccc2)c2ccccc2[C@@H]2OC(c3ccc(OCCCO)cc3)=N[C@]12CCS(=O)(=O)c1ccccc1 | -0.477 | 1.48 (inactive) | -0.444 (inactive) | -0.244 (inactive) | 1.71 (inactive) | 2.25 (inactive) | -0.0853 (inactive) | -0.292 (inactive) | -0.18 | -0.0918 |
| CCOC(=O)C[C@H]1[C@H](OC(=O)c2ccc(C(=O)c3ccccc3)cc2)[C@@H](NC(=O)c2ccccc2)c2cc(OCCCO)ccc2N1C(=O)c1ccc2ccccc2n1 | -0.524 | 0.47 (inactive) | -0.145 (inactive) | -0.0918 (inactive) | 0.207 (inactive) | -0.0205 (inactive) | -0.674 (inactive) | -0.374 (inactive) | -0.0826 | 0.0997 |
| C=CCNC(=O)[C@@H]1[C@H]2C(=O)O[C@H](c3ccccc3)[C@H](c3ccccc3)N2[C@H](c2ccc(O)cc2)[C@@]12C(=O)Nc1ccc(C#CCNC(N)=O)cc12 | -0.361 | 0.295 (inactive) | 0.194 (inactive) | -0.433 (inactive) | 0.0485 (inactive) | 0.24 (inactive) | -0.0851 (inactive) | -0.124 (inactive) | 0.221 | -0.33 |
| C=CCOC(=O)[C@H]1[C@@H]2C(=O)O[C@@H](c3ccccc3)[C@@H](c3ccccc3)N2[C@@H](c2ccc(OCCOC(=O)[C@@H]3C[C@@H]4C(=O)N[C@@H](CCCCNC(C)=O)C(=O)N4[C@@H]3c3ccc(O)cc3)cc2)[C@]12C(=O)Nc1ccccc12 | -0.707 | 0.857 (inactive) | -0.0524 (inactive) | 0.0572 (inactive) | 1.83 (inactive) | 1.74 (inactive) | -0.605 (inactive) | -1.35 (inactive) | -0.407 | -0.0018 |
| C=CCC(OC(C)=O)[C@@H]1[C@@H](N(Cc2cc3ccccc3o2)C(=O)c2cccc3ccccc23)c2cc(OCCCO)ccc2N1C(=O)c1ccc(-c2ccccc2)cc1 (stereo not given in full) | -1.11 | -0.356 (inactive) | 0.353 (inactive) | -0.0369 (inactive) | -1.27 (inactive) | -0.208 (inactive) | 0.75 (inactive) | -0.11 (inactive) | 0.03 | -0.256 |
| COCCCNC(=O)[C@@]1(C)c2ccccc2C(=O)N(C(C)C)[C@H]1c1ccc(CO)cc1 | -0.104 | 0.836 (inactive) | -0.18 (inactive) | 0.663 (inactive) | 0.208 (inactive) | 1.24 (inactive) | 0.32 (inactive) | -0.279 (inactive) | -0.316 | 0.109 |
| COCCOC(=O)N1C(=O)[C@@]2(c3cc(C#Cc4ccc(OC)cc4)ccc31)[C@H](c1ccc(O)cc1)N1[C@H](c3ccccc3)[C@H](c3ccccc3)OC(=O)[C@H]1[C@@H]2C(=O)N1CCc2cc(OC)c(OC)cc2C1 | 0.28 | -0.465 (inactive) | -0.0918 (inactive) | -0.463 (inactive) | 0.457 (inactive) | -0.694 (inactive) | -0.232 (inactive) | -0.779 (inactive) | 0.572 | -0.197 |
| COc1cc2c(cc1OC)CN(C(=O)[C@@H]1[C@H]3C(=O)O[C@H](c4ccccc4)[C@H](c4ccccc4)N3[C@H](c3ccc(O)cc3)[C@@]13C(=O)Nc1ccccc13)CC2 | -0.313 | -0.128 (inactive) | 0.118 (inactive) | -0.228 (inactive) | 0.614 (inactive) | 0.028 (inactive) | 1.07 (inactive) | -0.4 (inactive) | 0.109 | -0.201 |
| C=CCOC(=O)[C@@H]1[C@H]2C(=O)O[C@H](c3ccccc3)[C@H](c3ccccc3)N2[C@H](c2ccc(OCCOC(=O)[C@@H]3C[C@@H]4C(=O)NCC(=O)N4[C@@H]3c3ccc(O)cc3)cc2)[C@@]12C(=O)Nc1ccc(I)cc12 | 0.978 | 0.286 (inactive) | 1.11 (inactive) | -0.365 (inactive) | 0.118 (inactive) | 1.38 (inactive) | 0.202 (inactive) | -0.515 (inactive) | 1.3 | 0.164 |
| CCN(CC)c1ccc(N2CC=CC34O[C@@H]5C=CCCOC(=O)C5[C@H]3C(=O)N(CCCCCCO)[C@@H]4C2=O)cc1 (stereo not given in full) | 0.846 | -1.04 (inactive) | 1.55 (inactive) | -0.324 (inactive) | 0.786 (inactive) | -1.31 (inactive) | 1.07 (inactive) | 0.534 (inactive) | 1.04 | 0.127 |
| CN(C)CCCCCCNC(=O)[C@@H]1C[C@@H]2C(=O)N[C@@H](Cc3ccccc3)C(=O)N2[C@@H]1c1ccc(O)cc1 | -0.591 | -0.58 (inactive) | -1.09 (inactive) | 0.0288 (inactive) | -0.0059 (inactive) | 0.179 (inactive) | -0.725 (inactive) | -1.25 (inactive) | -0.974 | 0.458 |
